Reference: PubChem BioAssay (EPA / NIEHS)
Inconclusive results are not listed. Active and inactive are the calls of the source. How the source made its calls, unless noted: active means hit-call score of the fitted dose curve at least 0.9, where 1 is the maximum; inconclusive means response in the unintended direction; inactive means score below 0.9.

Legend:
[1] = ATG_TAL_CIS: Attagene CIS-FACTORIAL HepG2 Assay for human TAL Basal Promoter (AID 2282966; active means hit-call score of the fitted dose curve at least 0.9, where 1 is the maximum; inactive means score below 0.9;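 further: background control endpoint measuring basal TAL promoter reporter mRNA not a specific factor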); settings: HepG2 Attagene cis-factorial TAL promoter reporter; actives raise or lower the signal
Outline: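 Background-control endpoint: basal TAL promoter reporter transcripts in transiently transfected HepG2, measured 24 h after dosing. Read-out by RT-PCR with fluorescent primer extension and capillary electrophoresis; gain or loss of signal fitted relative to DMSO.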

[2] = ATG_TGFb_CIS: Attagene CIS-FACTORIAL HepG2 Assay for human Transforming Growth Factor (TGF) (AID 2282967; active means hit-call score of the fitted dose curve at least 0.9, where 1 is the maximum; inactive means score below 0.9); settings: HepG2 Attagene CIS TGFb reporter, mRNA transcription; actives raise or lower the signal
Outline: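 Cells were dosed for 24 hours, after which total RNA was reverse-transcribed and reporter sequences amplified, labeled and sized by capillary electrophoresis. Activity was fitted in both directions against DMSO.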

[3] = ATG_VDRE_CIS: Attagene CIS-FACTORIAL HepG2 Assay for human Vitamin D Receptor Element (VDRE) (AID 2282968; active means hit-call score of the fitted dose curve at least 0.9, where 1 is the maximum; inactive means score below 0.9); settings: HepG2 VDRE cis-reporter transcription, actives raise or lower the signal
Outline: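 Readout is VDRE-driven reporter mRNA reflecting endogenous factor activity in human HepG2 cells, sampled 24 h post-dose. Quantification used labelled RT-PCR products separated by capillary electrophoresis; bidirectional analysis relative to DMSO.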

[4] = target: X-box-binding protein 1 (Homo sapiens) (UniProt P17861); test: ATG_Xbp1_CIS: Attagene CIS-FACTORIAL HepG2 Assay for human X-box Binding Protein 1 (XBP1) (AID 2282972; active means hit-call score of the fitted dose curve at least 0.9, where 1 is the maximum; inactive means score below 0.9); settings: HepG2 XBP1 cis-element reporter, Attagene multiplex; actives raise or lower the signal
X-box-binding protein 1 (Homo sapiens), sequence (P17861 whole entry, looked up): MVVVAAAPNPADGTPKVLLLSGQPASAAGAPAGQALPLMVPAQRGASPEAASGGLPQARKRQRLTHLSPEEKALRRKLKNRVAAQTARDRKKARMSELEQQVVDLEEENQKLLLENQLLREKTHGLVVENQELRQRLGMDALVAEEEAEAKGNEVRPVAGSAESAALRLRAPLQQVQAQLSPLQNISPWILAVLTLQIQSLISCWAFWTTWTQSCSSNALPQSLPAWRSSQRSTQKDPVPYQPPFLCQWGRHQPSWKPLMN
Outline: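 Reporter transcripts were quantified by RT-PCR with fluorescent primer extension and capillary electrophoresis after 24 h chemical exposure. Cells: transiently transfected HepG2 carrying cis-regulated reporter constructs; data fitted bidirectionally relative to DMSO.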

[5] = ATG_Hpa5_TRANS: Attagene TRANS-FACTORIAL HepG2 Assay for human GAL4-Hpa5 Hepatocyte Transcription Factor Basal Promoter (AID 2282975); settings: HepG2 Attagene GAL4-Hpa5 transcription reporter;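 further: hits are increases in reporter mRNA over DMSO baseline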
Outline: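 Gain-of-signal versus DMSO is fitted for reporter mRNA quantified by RT-PCR and capillary electrophoresis after 24 h exposure. This endpoint is an internal background marker in transiently transfected HepG2 cells carrying GAL4-UAS reporter units.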

[6] = target: Oxysterols receptor LXR-beta (Homo sapiens) (UniProt P55055); test: ATG_LXRb_TRANS: Attagene TRANS-FACTORIAL HepG2 Assay for human Liver X Receptor beta (LXRb) (AID 2282981); settings: HepG2 Attagene TRANS GAL4-LXRb reporter, mRNA
Outline: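 After 24 h chemical treatment of transfected HepG2 cells carrying exogenous NR-Gal4 chimeras, reporter mRNA was quantified by fluorescent RT-PCR and capillary electrophoresis; activity taken as increase over DMSO controls.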

[7] = target: Hepatocyte nuclear factor 4-alpha (Homo sapiens) (UniProt P41235); test: ATG_HNF4a_TRANS: Attagene TRANS-FACTORIAL HepG2 Assay for human Hepatocyte Nuclear Factor 4 alpha (HNF4a) (AID 2282982); settings: HepG2 HNF4a transactivation reporter, mRNA readout
Hepatocyte nuclear factor 4-alpha (Homo sapiens), sequence (P41235 whole entry, looked up, the tested form may be a part): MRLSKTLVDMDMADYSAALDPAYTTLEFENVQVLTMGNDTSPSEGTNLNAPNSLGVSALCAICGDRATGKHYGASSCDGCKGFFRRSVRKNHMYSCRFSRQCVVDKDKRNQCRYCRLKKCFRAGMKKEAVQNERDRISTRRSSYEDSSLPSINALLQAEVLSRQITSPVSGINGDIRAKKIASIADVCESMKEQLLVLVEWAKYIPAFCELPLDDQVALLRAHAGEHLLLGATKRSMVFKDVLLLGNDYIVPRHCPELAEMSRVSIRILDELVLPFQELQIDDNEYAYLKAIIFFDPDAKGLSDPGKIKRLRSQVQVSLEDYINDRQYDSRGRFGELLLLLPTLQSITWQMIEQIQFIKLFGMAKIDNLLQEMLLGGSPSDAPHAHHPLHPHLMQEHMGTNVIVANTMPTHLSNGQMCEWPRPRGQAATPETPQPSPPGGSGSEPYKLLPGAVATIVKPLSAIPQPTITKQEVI
Outline: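 Activity of an exogenous HNF4a–Gal4 fusion scored as induced GAL4-UAS reporter transcripts after 24 h chemical exposure of transfected human HepG2 cells. Read-out via RT-PCR with 6-FAM labelling and capillary electrophoresis; rise over DMSO baseline.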

[8] = ATG_M_06_TRANS: Attagene TRANS-FACTORIAL HepG2 Assay for M06 Transcription Factor (Internal Marker) (AID 2282983); settings: HepG2 Attagene TRANS M06 internal marker reporter
Outline: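 Background-control reporter readout: after 24 h chemical exposure of transiently transfected HepG2 (GAL4-UAS reporter units), mRNA quantified by RT-PCR with fluorescent labeling and capillary electrophoresis. Gain-of-signal fitting against DMSO baseline.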

[9] = ATG_M_32_TRANS: Attagene TRANS-FACTORIAL HepG2 Assay for M32 Transcription Factor (Internal Marker) (AID 2282984); settings: HepG2 Attagene TRANS M32 internal marker reporter
Outline: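 Internal background reporter in transfected HepG2: after 24 h chemical exposure, RNA reverse-transcribed, reporter cDNA amplified, fluorescently labelled and HpaI-cut, then sized by capillary electrophoresis. Gain of signal fitted against DMSO control.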

[10] = target: Nuclear receptor subfamily 4 group A member 2 (Homo sapiens) (UniProt P43354); test: ATG_NURR1_TRANS: Attagene TRANS-FACTORIAL HepG2 Assay for human Nuclear Receptor Related Protein 1 (NURR1) (AID 2282985); settings: HepG2 Attagene TRANS reporter, mRNA readout
Nuclear receptor subfamily 4 group A member 2 (Homo sapiens), sequence (P43354 whole entry, looked up, the tested form may be a part): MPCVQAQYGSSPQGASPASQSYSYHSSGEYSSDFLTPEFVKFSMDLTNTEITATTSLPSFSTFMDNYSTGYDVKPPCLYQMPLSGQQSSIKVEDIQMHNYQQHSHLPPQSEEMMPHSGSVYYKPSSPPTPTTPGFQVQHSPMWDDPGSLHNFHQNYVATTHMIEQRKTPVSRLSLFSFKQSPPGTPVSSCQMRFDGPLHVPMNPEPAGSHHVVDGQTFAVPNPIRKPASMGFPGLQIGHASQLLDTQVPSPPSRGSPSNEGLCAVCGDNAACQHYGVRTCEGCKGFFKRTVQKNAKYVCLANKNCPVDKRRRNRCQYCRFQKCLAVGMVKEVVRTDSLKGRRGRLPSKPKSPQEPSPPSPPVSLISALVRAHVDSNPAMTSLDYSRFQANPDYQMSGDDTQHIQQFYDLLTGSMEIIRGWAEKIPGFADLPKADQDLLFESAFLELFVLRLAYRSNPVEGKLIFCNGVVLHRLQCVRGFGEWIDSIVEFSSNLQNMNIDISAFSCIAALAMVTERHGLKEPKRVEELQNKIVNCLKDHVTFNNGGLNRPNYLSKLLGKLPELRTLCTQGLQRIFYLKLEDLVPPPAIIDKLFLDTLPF
Outline: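 Reporter transcript induction, measured by RT-PCR with fluorescent labelling, HpaI digestion and capillary electrophoresis, after 24 hr dosing of human HepG2 cells transiently expressing an exogenous NR-Gal4 fusion with GAL4-UAS-driven reporters; DMSO as baseline.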

[11] = target: Steroid hormone receptor ERR1 (Homo sapiens) (UniProt P11474); test: ATG_ERRa_TRANS: Attagene TRANS-FACTORIAL HepG2 Assay for human Estrogen-Related Receptor alpha (ERRa) (AID 2282971); settings: HepG2 Attagene TRANS reporter, ERRa transactivation
Outline: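 Reporter transcripts from ERRa-Gal4 chimera activity measured in transiently transfected human HepG2 cells 24 hours after dosing, using RT-PCR with 6-FAM primer extension, HpaI digestion and capillary electrophoresis; DMSO is baseline.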

[12] = ATG_M_19_TRANS: Attagene TRANS-FACTORIAL HepG2 Assay for M19 Transcription Factor (Internal Marker) (AID 2282974); settings: HepG2 Attagene TRANS-FACTORIAL M19 internal marker reporter
Outline: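 Gain-of-signal in reporter mRNA, relative to DMSO, was scored from capillary electrophoresis fluorescence. HepG2 cells carried transiently transfected multiple reporter transcription units and were incubated with test chemicals for 24 h.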

[13] = target: Estrogen-related receptor gamma (Homo sapiens) (UniProt P62508); test: ATG_ERRg_TRANS: Attagene TRANS-FACTORIAL HepG2 Assay for human Estrogen-Related Receptor gamma (ERRg) (AID 2282977); settings: HepG2 Attagene TRANS reporter, ERRg transactivation;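 further: hits increase reporter signal over DMSO so potencies reflect activators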
Estrogen-related receptor gamma (Homo sapiens), sequence (P62508 whole entry, looked up, the tested form may be a part): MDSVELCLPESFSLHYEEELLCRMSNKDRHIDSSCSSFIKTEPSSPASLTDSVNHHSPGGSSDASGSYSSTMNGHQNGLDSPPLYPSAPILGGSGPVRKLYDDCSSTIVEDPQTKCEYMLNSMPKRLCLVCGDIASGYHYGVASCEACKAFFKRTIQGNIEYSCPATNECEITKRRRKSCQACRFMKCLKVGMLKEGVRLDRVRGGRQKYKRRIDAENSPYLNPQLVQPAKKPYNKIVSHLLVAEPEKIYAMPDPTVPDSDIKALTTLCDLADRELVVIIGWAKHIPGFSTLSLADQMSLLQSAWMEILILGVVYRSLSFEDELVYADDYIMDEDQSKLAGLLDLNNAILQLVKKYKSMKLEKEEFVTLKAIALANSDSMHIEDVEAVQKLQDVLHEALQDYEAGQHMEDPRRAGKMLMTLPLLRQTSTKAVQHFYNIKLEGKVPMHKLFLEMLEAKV
Outline: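 Exogenous NR-Gal4 chimera activity measured as reporter transcript induction after 24 h in transiently transfected HepG2 cells. RNA reverse-transcribed, PCR-amplified, 6-FAM-labelled and resolved by capillary electrophoresis; increase over DMSO baseline.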

[14] = target: Glucocorticoid receptor (Homo sapiens) (UniProt P04150); test: ATG_GR_TRANS: Attagene TRANS-FACTORIAL HepG2 Assay for human Glucocorticoid Receptor (GR) (AID 2282978); settings: HepG2 Attagene TRANS GR reporter, mRNA transcription;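 further: activators score as hits since higher reporter transcript over DMSO is fitted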
Glucocorticoid receptor (Homo sapiens), sequence (P04150 whole entry, looked up, the tested form may be a part): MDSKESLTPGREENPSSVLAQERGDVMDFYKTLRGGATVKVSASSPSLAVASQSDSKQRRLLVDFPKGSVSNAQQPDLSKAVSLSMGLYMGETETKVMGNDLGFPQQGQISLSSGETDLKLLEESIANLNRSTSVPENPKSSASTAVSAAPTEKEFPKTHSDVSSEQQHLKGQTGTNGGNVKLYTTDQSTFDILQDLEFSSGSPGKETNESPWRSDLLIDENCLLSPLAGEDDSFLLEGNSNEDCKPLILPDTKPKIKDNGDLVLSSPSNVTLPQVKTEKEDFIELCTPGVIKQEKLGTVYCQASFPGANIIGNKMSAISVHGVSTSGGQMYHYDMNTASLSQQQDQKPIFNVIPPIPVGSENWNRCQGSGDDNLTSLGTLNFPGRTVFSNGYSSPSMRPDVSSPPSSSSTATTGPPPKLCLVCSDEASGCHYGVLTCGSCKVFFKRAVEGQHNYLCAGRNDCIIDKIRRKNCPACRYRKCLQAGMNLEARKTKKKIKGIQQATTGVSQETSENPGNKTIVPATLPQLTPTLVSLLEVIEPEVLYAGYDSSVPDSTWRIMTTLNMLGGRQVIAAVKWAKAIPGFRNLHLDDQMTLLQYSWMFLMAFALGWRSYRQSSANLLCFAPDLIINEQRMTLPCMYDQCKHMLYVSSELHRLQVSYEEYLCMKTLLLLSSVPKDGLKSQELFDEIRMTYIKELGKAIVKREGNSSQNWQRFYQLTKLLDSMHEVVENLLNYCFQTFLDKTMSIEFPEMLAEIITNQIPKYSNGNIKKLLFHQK
Outline: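 HepG2 transient transfection, multiple reporter units, GAL4-UAS under NR-GAL4 chimera control. 24 h treatment. Reporter mRNA by RT-PCR/CE fluorescence, DMSO as negative control.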

[15] = target: Nuclear receptor subfamily 1 group I member 3 (Homo sapiens) (UniProt Q14994); test: ATG_CAR_TRANS: Attagene TRANS-FACTORIAL HepG2 Assay for human Constitutive Androstane Receptor (CAR) (AID 2282969); settings: HepG2 Attagene TRANS-FACTORIAL CAR reporter;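 further: activators raise reporter mRNA above DMSO so AC50 marks induction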
Nuclear receptor subfamily 1 group I member 3 (Homo sapiens), sequence (Q14994 whole entry, looked up, the tested form may be a part): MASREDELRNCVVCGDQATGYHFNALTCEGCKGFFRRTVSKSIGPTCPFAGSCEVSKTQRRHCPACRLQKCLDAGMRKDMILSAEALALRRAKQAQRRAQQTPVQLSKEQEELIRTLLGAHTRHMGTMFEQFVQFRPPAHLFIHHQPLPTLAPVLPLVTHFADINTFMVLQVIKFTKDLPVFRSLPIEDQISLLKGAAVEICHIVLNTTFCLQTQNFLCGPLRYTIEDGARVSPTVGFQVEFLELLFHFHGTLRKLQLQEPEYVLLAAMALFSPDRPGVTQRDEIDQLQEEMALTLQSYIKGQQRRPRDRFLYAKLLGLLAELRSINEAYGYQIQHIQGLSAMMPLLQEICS
Outline: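 Signal is reporter mRNA induction relative to DMSO, measured 24 h after dosing by RT-PCR with fluorescent primer extension and capillary electrophoresis. Human HepG2 liver cells carried transiently transfected chimeric NR-Gal4/GAL4-UAS reporter constructs.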

[16] = target: Estrogen receptor (Homo sapiens) (UniProt P03372); test: ATG_ERa_TRANS: Attagene TRANS-FACTORIAL HepG2 Assay for human Estrogen Receptor alpha (ERa) (AID 2282970); settings: HepG2 Attagene TRANS ERa GAL4 reporter, mRNA
Estrogen receptor (Homo sapiens), sequence (P03372 whole entry, looked up, the tested form may be a part): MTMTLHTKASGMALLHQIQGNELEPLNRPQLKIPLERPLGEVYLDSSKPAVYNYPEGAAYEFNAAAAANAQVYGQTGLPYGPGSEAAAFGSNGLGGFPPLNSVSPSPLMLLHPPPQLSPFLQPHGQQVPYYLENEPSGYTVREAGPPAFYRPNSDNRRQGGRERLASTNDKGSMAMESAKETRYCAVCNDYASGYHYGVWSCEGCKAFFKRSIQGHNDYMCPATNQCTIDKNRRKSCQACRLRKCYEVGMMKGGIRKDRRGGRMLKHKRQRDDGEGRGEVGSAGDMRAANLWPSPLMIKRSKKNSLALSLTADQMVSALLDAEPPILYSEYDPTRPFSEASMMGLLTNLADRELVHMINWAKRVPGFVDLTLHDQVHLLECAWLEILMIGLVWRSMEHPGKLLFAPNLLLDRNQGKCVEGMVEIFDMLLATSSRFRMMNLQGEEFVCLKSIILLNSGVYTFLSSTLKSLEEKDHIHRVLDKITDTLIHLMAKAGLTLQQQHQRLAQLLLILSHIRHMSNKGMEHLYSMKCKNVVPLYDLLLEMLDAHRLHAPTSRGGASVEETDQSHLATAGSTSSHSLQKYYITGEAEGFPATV
Outline: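 Reporter transcripts were measured 24 h after dosing by RT-PCR with fluorescent primer extension and capillary electrophoresis. The system is transiently transfected HepG2 expressing exogenous NR-Gal4 chimeras driving GAL4-UAS reporters; DMSO is the baseline.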

[17] = ATG_GAL4_TRANS: Attagene TRANS-FACTORIAL HepG2 Assay for GAL4 (Internal Marker) (AID 2282976); settings: HepG2 Attagene TRANS GAL4 internal marker reporter
Outline: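 In transfected human HepG2 liver cells dosed 24 h, GAL4 reporter mRNA serves as a baseline marker. Detection by RT-PCR with fluorescent capillary electrophoresis, activity fitted upward relative to DMSO.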

[18] = target: Oxysterols receptor LXR-alpha (Homo sapiens) (UniProt Q13133); test: ATG_LXRa_TRANS: Attagene TRANS-FACTORIAL HepG2 Assay for human Liver X Receptor alpha (LXRa) (AID 2282980); settings: HepG2 Attagene TRANS reporter, LXRa transactivation
Outline: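 Chemical-induced reporter mRNA measured by RT-PCR with fluorescent labelling and capillary electrophoresis after 24 h dosing of transiently transfected HepG2 cells expressing exogenous NR-Gal4 chimeras; increases scored against DMSO baseline.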

[19] = target: Androgen receptor (Homo sapiens) (UniProt P10275); test: ATG_AR_TRANS: Attagene TRANS-FACTORIAL HepG2 Assay for human Androgen Receptor (AR) (AID 2282973); settings: HepG2 Attagene TRANS-FACTORIAL AR reporter transcription
Androgen receptor (Homo sapiens), sequence (P10275 whole entry, looked up, the tested form may be a part): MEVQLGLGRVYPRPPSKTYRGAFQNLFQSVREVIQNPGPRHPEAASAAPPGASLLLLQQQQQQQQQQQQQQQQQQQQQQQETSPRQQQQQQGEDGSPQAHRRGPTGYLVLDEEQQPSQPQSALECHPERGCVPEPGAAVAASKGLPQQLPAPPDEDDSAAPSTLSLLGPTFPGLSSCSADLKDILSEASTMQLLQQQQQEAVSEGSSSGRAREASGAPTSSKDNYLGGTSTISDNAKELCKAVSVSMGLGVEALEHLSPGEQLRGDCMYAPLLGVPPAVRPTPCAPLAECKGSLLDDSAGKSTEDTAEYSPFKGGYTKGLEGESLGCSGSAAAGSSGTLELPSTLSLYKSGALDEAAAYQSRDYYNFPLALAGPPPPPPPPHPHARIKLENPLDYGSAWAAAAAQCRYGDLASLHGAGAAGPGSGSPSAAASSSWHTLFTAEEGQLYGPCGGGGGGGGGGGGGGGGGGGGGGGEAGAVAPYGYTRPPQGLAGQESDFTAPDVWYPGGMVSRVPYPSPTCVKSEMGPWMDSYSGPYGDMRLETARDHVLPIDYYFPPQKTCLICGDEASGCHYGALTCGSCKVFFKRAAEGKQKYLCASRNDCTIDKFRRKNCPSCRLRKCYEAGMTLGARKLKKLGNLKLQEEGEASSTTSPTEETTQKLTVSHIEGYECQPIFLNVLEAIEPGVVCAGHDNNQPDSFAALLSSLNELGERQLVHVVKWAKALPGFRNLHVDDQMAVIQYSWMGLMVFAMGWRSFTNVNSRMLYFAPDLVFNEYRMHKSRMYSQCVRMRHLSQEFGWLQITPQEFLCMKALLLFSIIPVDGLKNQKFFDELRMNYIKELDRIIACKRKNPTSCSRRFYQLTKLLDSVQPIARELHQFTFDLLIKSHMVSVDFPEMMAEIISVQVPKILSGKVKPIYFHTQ
Outline: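 Transcriptional activity of an exogenous AR–Gal4 fusion read as GAL4-UAS reporter transcript levels in transfected human HepG2 cells after 24 h dosing. Detection via RT-PCR, 6-FAM labelling, HpaI digest and capillary electrophoresis; increase over DMSO baseline.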

[20] = target: Bile acid receptor (Homo sapiens) (UniProt Q96RI1); test: ATG_FXR_TRANS: Attagene TRANS-FACTORIAL HepG2 Assay for Farnesoid X Receptor (FXR) (AID 2282979); settings: HepG2 Attagene TRANS FXR-GAL4 reporter transcription;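 further: hits raise reporter mRNA above DMSO so AC50 marks FXR activation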
Bile acid receptor (Homo sapiens), sequence (Q96RI1 whole entry, looked up, the tested form may be a part): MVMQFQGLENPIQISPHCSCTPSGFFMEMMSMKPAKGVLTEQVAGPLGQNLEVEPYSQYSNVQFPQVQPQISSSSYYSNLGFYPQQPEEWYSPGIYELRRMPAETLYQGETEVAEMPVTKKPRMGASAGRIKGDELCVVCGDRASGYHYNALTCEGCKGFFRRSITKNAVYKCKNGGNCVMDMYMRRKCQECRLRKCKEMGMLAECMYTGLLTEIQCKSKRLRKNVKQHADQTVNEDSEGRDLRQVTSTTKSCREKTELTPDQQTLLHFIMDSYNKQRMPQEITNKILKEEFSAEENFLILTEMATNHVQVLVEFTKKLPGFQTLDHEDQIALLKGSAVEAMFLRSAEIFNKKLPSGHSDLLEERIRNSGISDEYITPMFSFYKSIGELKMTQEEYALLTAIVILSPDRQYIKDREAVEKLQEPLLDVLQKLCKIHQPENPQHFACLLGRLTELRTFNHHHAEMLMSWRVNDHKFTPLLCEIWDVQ
Outline: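 Reporter transcripts from transfected HepG2 cells were measured 24 h after dosing, using RT-PCR with capillary electrophoresis of 6-FAM-labelled fragments. The read-out reflects activity of exogenous FXR-Gal4 chimera on GAL4-UAS units, with induction relative to DMSO.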

Measured: AC50

C[Si](Cn1cncn1)(c1ccc(F)cc1)c1ccc(F)cc1
inactive: [1] | [2] | [4] | [5] | [6] | [7] | [8] | [9] | [10]
active: [3] 27.6 µM

CCOC(=O)COc1cc(-c2nn(C)c(OC(F)F)c2Cl)c(F)cc1Cl
not listed: [15] | [16] | [17] | [18] | [19] | [20]
inactive: all other assays above

O=[N+]([O-])c1cc(C(F)(F)F)c(Cl)c([N+](=O)[O-])c1Nc1ncc(C(F)(F)F)cc1Cl
not listed: [2] | [11] | [13] | [19] | [20]
inactive: all other assays above

N#CSCSC#N
not listed: [16] | [17] | [18] | [20]
inactive: all other assays above

Cc1nn(-c2cc(NS(C)(=O)=O)c(Cl)cc2Cl)c(=O)n1C(F)F
inactive: [1] | [2] | [11] | [4] | [19] | [12] | [13] | [6] | [7]
active: [3] 30.8 µM

C#CCC1=C(C)C(OC(=O)C2C(C=C(C)C)C2(C)C)CC1=O (stereo unspecified)
active: [1] 88.4 µM | [3] 7.01 µM | [4] 84.6 µM
not listed: [11] | [12] | [14] | [16] | [17] | [18] | [19]
inactive: all other assays above

CCc1cnc(C2=NC(C)(C(C)C)C(=O)N2)c(C(=O)O)c1 (stereo unspecified)
inactive: [1] | [2] | [3] | [15] | [4] | [5] | [14] | [6] | [8]

CN(C)[C@@H]1C(=O)C(C(N)=O)=C(O)[C@@]2(O)C(=O)C3=C(O)c4c(O)cccc4[C@@](C)(O)[C@H]3[C@H](O)[C@@H]12
inactive: [1] | [2] | [4] | [12] | [5] | [17] | [6] | [7] | [8] | [9] | [10]

COP(=O)(OC)SCn1c(=O)oc2cc(Cl)cnc21
not listed: [7] | [8] | [9] | [10] | [13] | [17] | [18] | [20]
inactive: all other assays above

CNC(=O)Oc1cccc2c1OC(C)(C)O2
inactive: [1] | [2] | [16] | [5] | [20] | [6] | [8] | [9]
active: [3] 50 µM | [4] 33.2 µM

O=c1ccc(=O)[nH][nH]1
not listed: [13] | [14] | [15] | [16] | [17] | [18] | [20]
inactive: all other assays above

CON=C(C(=O)OC)c1ccccc1CON=C(C)c1cccc(C(F)(F)F)c1
inactive: [2] | [15] | [4] | [12] | [5] | [6] | [7] | [9]
active: [1] 13 µM | [3] 11.1 µM

CCOP(=S)(OCC)Oc1cc(C)nc(C(C)C)n1
inactive: [1] | [2] | [15] | [4] | [5] | [14] | [6] | [8] | [10]

CCOP(=S)(OCC)Oc1ccc([N+](=O)[O-])cc1
inactive: [1] | [2] | [15] | [4] | [14] | [6] | [7] | [8] | [10]

CNC(=O)ON=C(C)SC
inactive: [1] | [2] | [3] | [4] | [12] | [5] | [14] | [18] | [6] | [7] | [9]

Nc1c(Cl)cc([N+](=O)[O-])cc1Cl
active: [16] 50 µM | [4] 50 µM
not listed: [2] | [10] | [14] | [17] | [18] | [19]
inactive: all other assays above
